Activity change, negative = inhibition, Potency and outcome data for seven molecules are collected here from PubChem BioAssay (NCATS).

A number with no mark means an inactive call. Inconclusive results are not listed. Activity calls are given as the source filed them. Unless noted, calls follow the shape of the dose curve; as a rule, active = well fitted curve in the direction sought with a large enough effect; inconclusive = small, poorly fitted or top-dose-only effect, or another doubt; inactive = no such curve, though single readings can be large; an effect the other way counts as inactive or inconclusive.

Assay [1] is described as follows: NFAT Signaling Pathway (AID 444; active = well fitted curve in either direction with a large enough effect, not every such curve was filed as active;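 also: carbachol stimulus at about its EC50 of 1 µM final; % is scaled to controls: 0 for no effect and ±100 for the full control effect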). As to conditions: Jurkat NFAT-bla M1, carbachol, beta-lactamase ratio, 5 h; at 7.69 µM (top of the series) unless noted. In outline:
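Jurkat cells with NFAT-driven β-lactamase reporter and co-expressed M1 receptor, stimulated with carbachol (final 1 uM, ~EC50), compound titration, 5 h at 37 °C. CCF4 loaded 1 h at RT; 460/530 nm ratio gave %activity and AC50.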

For assay [2], the target named is Glucocorticoid receptor (Homo sapiens) (UniProt P04150). Description: GR-GFP Redistribution (AID 450;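 active = compounds whose dose series gives a full or clear partial fitted curve of increased nuclear translocation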; also: potency is read from the fitted curve at half-maximal effect). As to conditions: U2OS GR-GFP nuclear translocation, laser cytometry, 2 h.
Assay [3] shares this target. As to the kind of experiment: GR-EFC Redistribution (AID 451; calls by dose curve; also: potency is read from the fitted curve at half-maximal effect). As to conditions: CHO-K1 GR-EFC translocation, beta-gal luminescence, 2 h. The method, boiled down: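 CHO-K1 cells expressing nuclear EA and GR-ED fragments of b-gal; compounds titrated up to 46 uM final, 2 h at 37 C. GR nuclear translocation read as complemented b-gal luminescence after 1 h RT detection.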

Assay [4] concerns the target Mitogen-activated protein kinase 10 (Mus musculus) (UniProt Q61831). Description: JNK3 AlphaScreen Assay (AID 530; active = well fitted curve in either direction with a large enough effect, not every such curve was filed as active;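 also: kinase came from lysate of stimulated human HepG2 cells; signal reports phosphorylation of biotinylated GST-cJun 1-79 at Ser73 with 10 µM ATP; % is scaled to controls: 0 for no effect and ±100 for the full control effect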). The method, boiled down: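 Pre-activated (IL-1β/TNFα) JNK3 in HepG2 lysates phosphorylates biotin-GST-cJun(1-79), 10 uM ATP; anti-phospho-cJun(Ser73) AlphaScreen read at room temperature, pH 7.6 Tris buffer. Compounds pre-incubated 15 min as titrations.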
Background: In Alpha technology, singlet oxygen from a donor bead excites a nearby acceptor bead.

Assay [5] deals with 3',5'-cyclic-AMP phosphodiesterase 4B (Homo sapiens) (UniProt Q07343). As to the kind of experiment: qHTS Assay for Inhibitors of PDE-IV (AID 607; active = well fitted activation curve with a large enough effect in the main read-out, with a control signal flat, not every such curve was filed as active; also: % of control where 0% means no effect). In outline:
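HEK293 ACTOne cells with CNG channel (1000/well), endogenous PDE4; membrane potential dye, compounds up to 22.9 uM final. Fluorescence Ex 535/Em 590; RO 20-1724 (100 uM final) as reference.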
For orientation: Quantitative high-throughput screening tests each substance at several concentrations.

Assay [6] concerns the target Dual specificity protein kinase CLK4 (Homo sapiens) (UniProt Q9HAZ1). As to the kind of experiment: qHTS Assay for Inhibitors of CDC-like Kinase 4 (Kinase-Glo Assay) (AID 1770). Also: nearly all actives have a fitted effect of over 65% in size. Also: potency is read from the fitted curve at half-maximal effect. The method, boiled down: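 Luminescent ATP-depletion read-out (Kinase-Glo) after 4.5 h room-temperature reaction of Clk4 (25 nM final) with RS peptide (100 uM) and ATP (1 uM), pH 7.5 Tris buffer with MgCl2 and DTT.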

For assay [7] the target is unchanged. Description: qHTS Assay for Inhibitors of CDC-like Kinase 4 (ADP-Glo Assay) (AID 1771). Also: nearly all actives have a fitted effect of over 70% in size. Also: potency is read from the fitted curve at half-maximal effect. The method, boiled down:
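25 nM Clk4 with 100 uM RS repeat peptide and 1 uM ATP (final) in buffer with 2 mM MgCl2, 0.5 mM EGTA, 2.5 mM DTT, 0.01% Triton X-100; 1 h at room temperature; ADP-Glo luminescence for ADP formed.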

Assay [8] shares this target. As to the kind of experiment: qHTS Assay for Inhibitors of CDC-like Kinase 4 (ADP-FP Assay) (AID 1795). Also: nearly all actives have a fitted effect of over 60% in size. Also: potency is read from the fitted curve at half-maximal effect. The method, boiled down:
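Kinase activity was measured as ADP production using Transcreener orange tracer (4 nM) and ADP antibody (1 ug/mL) fluorescence polarization, with ADP calculated from a calibration curve. The 1 h reaction contained 6.25 nM Clk4, 1 uM ATP and 100 uM RS peptide at pH 7.5 with Mg2+.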

Assay [9] concerns the target Ubiquitin carboxyl-terminal hydrolase 1 (Homo sapiens) (UniProt O94782). As to the kind of experiment: Inhibitors of USP1/UAF1: Pilot qHTS (AID 504865).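 Also: rhodamine fluorescence freed from ubiquitin-rhodamine substrate followed over time; top concentration of the series differs between compounds; % is scaled to controls: 0 for no effect and ±100 for the full control effect; nearly all actives have a fitted effect of over 35% in size.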 The method, boiled down: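 Deubiquitinase activity followed as kinetic rhodamine fluorescence release from 150 nM Ub-Rho. 1 nM USP1/UAF1 with compound, after 15 min room-temperature preincubation, in HEPES pH 7.8 buffer containing TCEP, EDTA, BSA and Tween-20.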

Assay [10] can be described thus: AP1 Signaling Pathway (AID 357; active = well fitted curve in either direction with a large enough effect, not every such curve was filed as active;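 also: ME-180 reporter cells stimulated with EGF at its EC50 level; % is scaled to controls: 0 for no effect and ±100 for the full control effect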). As to conditions: ME-180 AP-1-bla reporter, EGF-induced, beta-lactamase ratio, 5 h; at 7.69 µM (top of the series) unless noted. The method, boiled down:
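First, ME-180 AP-1-bla cells were cultured overnight at 37 °C in low-serum Opti-MEM. Next, titrated compounds with EC50 EGF were incubated 5 hours. Finally, CCF4 was added for 2.5 hours and the 460/530 nm ratio recorded.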

Assay [11] deals with Cytochrome P450 1A2 (Homo sapiens) (UniProt P05177). Description: p450-cyp1a2 (AID 410; calls by dose curve; also: potency is read from the fitted curve at half-maximal effect). The method, boiled down: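 20nM CYP1A2 with 100uM Luciferin-ME (at Km) in 100mM KPO4; compound preincubated 10 min, NADPH regeneration added, 60 min at room temperature. Luciferin quantified by luminescence after detection reagent; normalized to 57 uM furafylline.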
The nature of assay [12]: Stat Signaling Pathway (AID 446; active = well fitted curve in either direction with a large enough effect, not every such curve was filed as active;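 also: ME-180 cervical cancer cells given 40 pM IL-6 alongside compound; SIE-controlled beta-lactamase reporter measured as 460/530 nm FRET emission ratio; % is scaled to controls: 0 for no effect and ±100 for the full control effect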). In outline: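 ME-180 cells carrying a SIE-driven beta-lactamase reporter are stimulated with 40 pM IL-6 for 5 h at 37C in the presence of compound. The 460/530 nm FRET substrate ratio is read after 2.5 h at RT. Data are normalised to 300 pM IL-6 and to 125 nM JAK inhibitor controls.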
Assay [13] addresses Cytochrome P450 3A4 (Homo sapiens) (UniProt P08684). As to the kind of experiment: qHTS Assay for Activators of Cytochrome P450 3A4 (AID 885). Also: nearly all actives have a fitted effect of over 65% in size. In outline: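 Human CYP3A4 (20 nM) with Luciferin-PPXE at 25 uM (its KM) in 200 mM KPO4; 10 min compound preincubation, then NADPH regeneration and 60 min reaction at RT. Luciferin read by luminescence; normalized to 57 uM ketoconazole full inhibition.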

Assay [14] deals with Cytochrome P450 2C19 (Homo sapiens) (UniProt P33261). Description: qHTS Assay for Inhibitors and Substrates of Cytochrome P450 2C19 (AID 899). Also: potency is read from the fitted curve at half-maximal effect; nearly all actives have a fitted effect of over 60% in size. The method, boiled down: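 Signal comes from luciferase acting on luciferin released by CYP2C19-mediated hydroxylation of Luciferin-H EGE, 10uM (KM). Assay mix: 5nM enzyme, 50mM KPO4; 60 min at 37C with NADPH regeneration. Data normalized against 57uM ketoconazole.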

For assay [15], the target named is Lysosomal acid glucosylceramidase (Homo sapiens) (UniProt P04062). Description: Glucocerebrosidase-p2 (AID 348; in the data active = potency below about 10 µM; also: potency is read from the fitted curve at half-maximal effect). As to conditions: purified GBA, blue fluorogenic substrate, 40 min. The method, boiled down:
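Compounds titrated from 0.6 nM upwards against 0.2 nM enzyme in pH 5.9 citric acid/KH2PO4, taurocholate, tween-20; blue fluorogenic substrate 80 uM, 40 min room temperature, stopped and read Ex 365/Em 440 for AC50.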

The nature of assay [16]: qHTS Assay for Identification of Small Molecule Agonists for Hypoxia Response Element Signaling Pathway (AID 914; active = well fitted activation curve with a large enough effect in the signal ratio, with a control signal flat, not every such curve was filed as active; the % refers to the signal ratio; also: potency is read from the fitted curve at half-maximal effect). As to conditions: ME-180 (cervical carcinoma) HRE-bla reporter, beta-lactamase ratio, CoCl2, 17 h; activation: active compounds read high. In outline: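 AC50 values come from titration-series %Activity, taken as the 460/530nm ratio of CCF4 fluorescence (excitation 405nm). CellSensor HRE-bla ME-180 cells were treated 17 hours at 37 C with compound plus an EC50 level of CoCl2.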

Assay [17] concerns the target Cytochrome P450 2C9 (Homo sapiens) (UniProt P11712). As to the kind of experiment: qHTS Assay for Inhibitors and Substrates of Cytochrome P450 2C9 (AID 883). Also: potency is read from the fitted curve at half-maximal effect; nearly all actives have a fitted effect of over 60% in size. The method, boiled down: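 Signal: luciferase luminescence reporting luciferin produced by CYP2C9. Conditions: 10nM enzyme, Luciferin-H 100uM at KM, 25mM KPO4, 37C, 60 min NADPH-driven reaction. Reference: 57uM sulphaphenazole as 100% inhibition.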

For assay [18], the target named is Cytochrome P450 2D6 (Homo sapiens) (UniProt P10635). As to the kind of experiment: qHTS Assay for Inhibitors and Substrates of Cytochrome P450 2D6 (AID 891). Also: potency is read from the fitted curve at half-maximal effect; nearly all actives have a fitted effect of over 60% in size. In outline:
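Human CYP2D6 (5 nM) with 30 uM Luciferin-ME EGE (at Km) in 100 mM KPO4, compound preincubated 10 min, then NADPH regeneration system for 60 min at room temperature. Luciferin read by luminescence; normalized to 1.43 uM quinidine.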

Assay [19] addresses Cytochrome P450 3A4 (Homo sapiens) (UniProt P08684). Description: qHTS Assay for Inhibitors and Substrates of Cytochrome P450 3A4 (AID 884). Also: potency is read from the fitted curve at half-maximal effect; nearly all actives have a fitted effect of over 50% in size. The method, boiled down: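 20 nM human CYP3A4 with 25 uM Luciferin-PPXE (at KM) in 200 mM KPO4, preincubated 10 min with compound; NADPH regeneration started a 60 min RT reaction. Luciferin detected by luminescence, normalized to 57 uM ketoconazole as full inhibition.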

Dual specificity protein kinase CLK4 (Homo sapiens), sequence (Q9HAZ1 whole entry, looked up): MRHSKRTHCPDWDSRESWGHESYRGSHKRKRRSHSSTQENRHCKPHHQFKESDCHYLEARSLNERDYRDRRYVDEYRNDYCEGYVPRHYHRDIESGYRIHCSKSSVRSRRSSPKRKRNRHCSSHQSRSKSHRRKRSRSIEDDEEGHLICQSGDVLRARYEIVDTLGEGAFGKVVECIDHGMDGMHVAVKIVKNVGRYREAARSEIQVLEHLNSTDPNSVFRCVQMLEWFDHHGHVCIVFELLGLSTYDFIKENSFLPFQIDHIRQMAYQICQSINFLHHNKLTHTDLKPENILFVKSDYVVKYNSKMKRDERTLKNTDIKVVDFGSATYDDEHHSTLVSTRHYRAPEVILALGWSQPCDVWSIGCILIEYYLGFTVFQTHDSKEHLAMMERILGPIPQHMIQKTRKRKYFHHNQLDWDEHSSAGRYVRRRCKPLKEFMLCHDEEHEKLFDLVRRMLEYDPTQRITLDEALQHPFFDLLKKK
3',5'-cyclic-AMP phosphodiesterase 4B (Homo sapiens), sequence (Q07343 whole entry, looked up): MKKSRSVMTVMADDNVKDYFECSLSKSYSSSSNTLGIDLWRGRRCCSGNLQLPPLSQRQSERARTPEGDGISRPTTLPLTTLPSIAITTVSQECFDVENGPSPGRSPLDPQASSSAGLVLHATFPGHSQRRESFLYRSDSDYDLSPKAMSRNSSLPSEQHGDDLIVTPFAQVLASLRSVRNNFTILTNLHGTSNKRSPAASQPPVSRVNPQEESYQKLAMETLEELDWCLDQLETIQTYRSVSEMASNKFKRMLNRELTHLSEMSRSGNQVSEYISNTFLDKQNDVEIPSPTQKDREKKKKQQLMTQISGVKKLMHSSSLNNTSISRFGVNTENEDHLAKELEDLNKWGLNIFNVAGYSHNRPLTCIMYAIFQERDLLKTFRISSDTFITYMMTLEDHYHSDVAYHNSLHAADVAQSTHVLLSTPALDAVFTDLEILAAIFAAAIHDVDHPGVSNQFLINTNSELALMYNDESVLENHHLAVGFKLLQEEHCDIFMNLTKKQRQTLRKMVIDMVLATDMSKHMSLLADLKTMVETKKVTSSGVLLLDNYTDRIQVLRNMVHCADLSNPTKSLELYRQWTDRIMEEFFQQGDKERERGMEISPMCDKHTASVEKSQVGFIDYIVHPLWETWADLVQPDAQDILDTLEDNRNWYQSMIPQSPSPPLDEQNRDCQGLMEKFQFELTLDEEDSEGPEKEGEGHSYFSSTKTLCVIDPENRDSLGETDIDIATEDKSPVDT
Cytochrome P450 3A4 (Homo sapiens), sequence (P08684 whole entry, looked up): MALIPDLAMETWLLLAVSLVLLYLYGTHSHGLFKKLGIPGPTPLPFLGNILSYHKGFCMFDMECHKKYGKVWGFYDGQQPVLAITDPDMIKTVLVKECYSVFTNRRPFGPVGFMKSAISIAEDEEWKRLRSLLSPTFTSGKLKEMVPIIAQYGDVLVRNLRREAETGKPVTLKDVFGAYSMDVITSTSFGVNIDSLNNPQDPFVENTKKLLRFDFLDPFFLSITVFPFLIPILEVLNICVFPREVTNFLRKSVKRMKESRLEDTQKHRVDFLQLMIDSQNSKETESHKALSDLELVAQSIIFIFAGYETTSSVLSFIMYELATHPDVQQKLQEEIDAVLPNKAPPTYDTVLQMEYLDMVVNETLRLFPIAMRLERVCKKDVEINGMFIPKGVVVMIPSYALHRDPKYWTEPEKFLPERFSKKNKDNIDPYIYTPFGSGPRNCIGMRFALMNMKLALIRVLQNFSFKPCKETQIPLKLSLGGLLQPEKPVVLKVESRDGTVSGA
Glucocorticoid receptor (Homo sapiens), sequence (P04150 whole entry, looked up, the tested form may be a part): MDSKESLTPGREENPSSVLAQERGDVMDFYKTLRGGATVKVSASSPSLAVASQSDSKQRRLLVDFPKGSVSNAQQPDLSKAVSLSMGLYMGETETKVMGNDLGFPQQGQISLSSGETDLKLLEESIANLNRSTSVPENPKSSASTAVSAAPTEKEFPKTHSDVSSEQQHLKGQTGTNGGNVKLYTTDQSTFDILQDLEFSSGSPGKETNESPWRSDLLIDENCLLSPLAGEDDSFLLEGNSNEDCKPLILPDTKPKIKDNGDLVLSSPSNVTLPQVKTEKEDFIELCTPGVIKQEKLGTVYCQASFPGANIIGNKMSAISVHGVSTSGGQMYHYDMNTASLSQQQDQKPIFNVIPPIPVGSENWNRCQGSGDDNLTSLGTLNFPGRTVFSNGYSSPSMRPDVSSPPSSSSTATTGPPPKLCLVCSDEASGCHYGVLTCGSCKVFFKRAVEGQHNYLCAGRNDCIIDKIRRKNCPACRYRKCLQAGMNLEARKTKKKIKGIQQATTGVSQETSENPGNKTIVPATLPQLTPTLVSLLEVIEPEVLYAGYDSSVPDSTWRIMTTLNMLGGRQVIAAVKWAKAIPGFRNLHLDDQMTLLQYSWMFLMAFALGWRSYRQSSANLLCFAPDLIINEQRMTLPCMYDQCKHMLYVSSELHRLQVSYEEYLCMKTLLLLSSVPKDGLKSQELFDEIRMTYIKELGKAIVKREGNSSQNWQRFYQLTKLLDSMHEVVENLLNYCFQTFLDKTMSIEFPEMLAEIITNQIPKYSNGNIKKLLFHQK
Ubiquitin carboxyl-terminal hydrolase 1 (Homo sapiens), sequence (O94782 whole entry, looked up): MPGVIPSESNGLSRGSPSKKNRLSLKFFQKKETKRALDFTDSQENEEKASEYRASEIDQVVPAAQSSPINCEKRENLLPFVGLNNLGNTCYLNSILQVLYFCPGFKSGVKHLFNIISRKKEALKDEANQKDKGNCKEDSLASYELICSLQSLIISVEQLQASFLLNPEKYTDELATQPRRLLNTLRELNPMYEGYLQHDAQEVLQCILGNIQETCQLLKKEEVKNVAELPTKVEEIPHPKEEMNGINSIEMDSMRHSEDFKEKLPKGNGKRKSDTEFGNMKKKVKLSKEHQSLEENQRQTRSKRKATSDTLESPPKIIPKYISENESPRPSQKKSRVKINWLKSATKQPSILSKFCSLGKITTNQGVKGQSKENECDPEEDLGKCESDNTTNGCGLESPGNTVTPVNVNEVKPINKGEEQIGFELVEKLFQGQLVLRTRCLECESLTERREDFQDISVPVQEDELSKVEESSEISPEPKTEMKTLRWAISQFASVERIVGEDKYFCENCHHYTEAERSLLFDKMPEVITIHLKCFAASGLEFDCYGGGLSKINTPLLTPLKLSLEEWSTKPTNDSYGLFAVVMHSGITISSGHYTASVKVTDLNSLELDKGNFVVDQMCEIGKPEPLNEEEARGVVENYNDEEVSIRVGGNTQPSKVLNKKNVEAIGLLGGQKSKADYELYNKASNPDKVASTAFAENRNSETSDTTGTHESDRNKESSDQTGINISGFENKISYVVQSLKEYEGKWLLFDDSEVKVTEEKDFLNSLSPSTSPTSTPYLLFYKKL
Cytochrome P450 1A2 (Homo sapiens), sequence (P05177 whole entry, looked up): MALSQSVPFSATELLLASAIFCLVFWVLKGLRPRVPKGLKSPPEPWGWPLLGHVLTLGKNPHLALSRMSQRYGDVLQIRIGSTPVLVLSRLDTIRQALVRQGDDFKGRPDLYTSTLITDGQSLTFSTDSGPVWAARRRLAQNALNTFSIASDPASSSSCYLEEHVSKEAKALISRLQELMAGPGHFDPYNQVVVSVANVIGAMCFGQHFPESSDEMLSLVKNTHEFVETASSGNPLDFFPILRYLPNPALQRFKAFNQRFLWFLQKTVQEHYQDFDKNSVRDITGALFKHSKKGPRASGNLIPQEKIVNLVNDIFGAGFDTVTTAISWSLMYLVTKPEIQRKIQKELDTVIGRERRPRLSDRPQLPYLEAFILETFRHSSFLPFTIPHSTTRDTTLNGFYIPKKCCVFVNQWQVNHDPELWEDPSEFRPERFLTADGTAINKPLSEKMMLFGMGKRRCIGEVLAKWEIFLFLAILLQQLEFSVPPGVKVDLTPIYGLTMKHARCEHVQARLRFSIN
Lysosomal acid glucosylceramidase (Homo sapiens), sequence (P04062 whole entry, looked up): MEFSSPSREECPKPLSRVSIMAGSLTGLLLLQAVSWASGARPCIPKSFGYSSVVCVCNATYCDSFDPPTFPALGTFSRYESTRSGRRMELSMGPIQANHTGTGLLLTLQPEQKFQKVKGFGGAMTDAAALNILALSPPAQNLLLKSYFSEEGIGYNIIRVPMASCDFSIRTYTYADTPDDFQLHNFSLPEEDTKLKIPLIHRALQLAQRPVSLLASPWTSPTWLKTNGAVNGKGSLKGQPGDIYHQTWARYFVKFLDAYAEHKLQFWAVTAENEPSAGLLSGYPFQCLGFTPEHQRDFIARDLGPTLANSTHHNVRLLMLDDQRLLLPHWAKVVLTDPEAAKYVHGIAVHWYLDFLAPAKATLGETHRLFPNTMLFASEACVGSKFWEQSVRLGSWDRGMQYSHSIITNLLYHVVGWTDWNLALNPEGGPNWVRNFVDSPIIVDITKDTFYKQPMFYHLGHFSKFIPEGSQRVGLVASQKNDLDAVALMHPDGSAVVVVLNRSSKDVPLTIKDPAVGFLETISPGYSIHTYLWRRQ
Cytochrome P450 2C19 (Homo sapiens), sequence (P33261 whole entry, looked up): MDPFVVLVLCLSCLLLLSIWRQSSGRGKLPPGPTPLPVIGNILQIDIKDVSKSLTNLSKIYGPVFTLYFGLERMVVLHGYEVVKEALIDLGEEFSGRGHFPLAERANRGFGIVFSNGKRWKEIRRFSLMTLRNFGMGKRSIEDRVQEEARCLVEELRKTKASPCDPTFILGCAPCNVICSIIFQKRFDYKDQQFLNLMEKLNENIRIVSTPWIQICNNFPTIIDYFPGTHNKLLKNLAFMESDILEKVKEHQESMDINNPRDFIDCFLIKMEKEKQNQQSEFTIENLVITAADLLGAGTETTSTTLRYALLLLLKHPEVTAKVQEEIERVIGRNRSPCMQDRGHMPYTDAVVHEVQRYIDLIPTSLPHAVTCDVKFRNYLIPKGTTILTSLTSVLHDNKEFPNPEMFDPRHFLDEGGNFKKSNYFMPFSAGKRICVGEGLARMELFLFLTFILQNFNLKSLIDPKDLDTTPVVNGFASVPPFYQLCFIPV

As for `O=c1c(CCc2ccccc2)nc2cnc(N3CCNCC3)nc2n1Cc1cccs1`, the activity change, negative = inhibition in assay [1] is 3.16%. The values for the Potency in assay [2] and in assay [3] were greater than 9.22 µM and greater than 46 µM, respectively. Further, the Potency result in [4], in assay [5], in assay [6], in [7], in assay [8] and in assay [9] was “inactive” in each case.
In the case of `COCCNc1ncnc2ccc(-c3ccccc3OC)cc12`, the activity change, negative = inhibition in assay [10] is -6.49%; in assay [1] it was 2.23%. Further, the Potency is 2 µM (active) in assay [11]; greater than 46 µM in assay [2]; greater than 46 µM in [3]; 5.01 µM (active) in assay [14]; 15.8 µM (active) in assay [6]; 10 µM (active) in [7]. The outcome in assay [12] and in assay [13] was inactive. Also, the Potency entry in [4], in [5] and in [9] was “inactive” throughout.
Turning to `COc1cccc(Nc2ncc3nc(-c4cccs4)c(=O)n(C[C@H]4CCCO4)c3n2)c1`, the values for the Potency in assay [15], in assay [2] and in [3] were greater than 11.4 µM, greater than 9.22 µM and greater than 46 µM, respectively. In addition, the activity change, negative = inhibition in assay [1] was -15.5%. For the same molecule, the molecule was classed as inactive in assay [12]. Also, the Potency entry in assay [4], in [5], in assay [6], in assay [7] and in assay [8] was “inactive” each time.
`COCCn1c(=O)c(-c2cc(F)cc(F)c2)nc2cnc(N3CCN(C)CC3)nc21`: the Potency was greater than 11.4 µM in [15]; 15.8 µM (active) in [11]; greater than 9.22 µM in assay [2]; greater than 46 µM in [3]; 3.16 µM (active) in assay [16]. Further, the activity change, negative = inhibition in [10] was 19.3%. The Potency entry in assay [4], in assay [5], in assay [6] and in assay [7] was “inactive” throughout.
For `CCNc1ncc2nc(CCc3ccccc3)c(=O)n(CCC#N)c2n1`, the activity change, negative = inhibition in assay [10] is -12.2%; in assay [1] it was -10.7%. Further, the Potency in assay [11] is 3.98 µM (active); in assay [2] it was greater than 9.22 µM; in assay [3] it was greater than 46 µM; in assay [17], 6.31 µM (active); in assay [18] it was 0.158 µM (active). The result in assay [12] and in [13] was inactive. Also, the Potency result in [4], in assay [6], in assay [7] and in assay [8] was “inactive” each time.
In the case of `CN(C)c1ccc(-c2cncnc2NCCN2CCOCC2)cc1`, the Potency is greater than 11.4 µM in assay [15]; 15.8 µM (active) in assay [11]; greater than 46 µM in [2]; greater than 46 µM in [3]; 3.16 µM (active) in assay [19]; 6.31 µM (active) in assay [14]. Moreover, the Potency in assay [16] is 1.26 µM (active). For the same molecule, the call in assay [12] and in [13] was inactive. For the same molecule, the Potency entry in [4], in [5], in assay [6], in assay [7], in [8] and in assay [9] was “inactive” each time.
In the case of `COc1ccccc1-c1nc(Nc2ccncc2)c2ccccc2n1`, the Potency was 0.316 µM (active) in assay [11]; greater than 46 µM in [2]; greater than 46 µM in assay [3]; 14.1 µM (active) in assay [6]; 12.6 µM (active) in assay [7]; 14.1 µM (active) in [8]. In addition, the result in [12] and in assay [13] was inactive. For the same molecule, the Potency entry in assay [4] and in [9] was “inactive” in each case.
